CYP2C9 activ = activators of human CYP2C9. P11712. recombinant CYP2C9, luciferin-H conversion, luminescence; active compounds read high; factor 1 = untreated enzyme, 0 = blocked. hit rate 1.4% among 96,000. activation factor at 5 µM. AID 1024;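 active means activation factor of 2 or more for CYP2C9 at a 5 µM dose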;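 further: 0 = sulfaphenazole-blocked wells and 1 = vehicle-only wells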
CYP2C19 act = cytochrome P450 2C19 (human) activation. 96,000 tested, under 10 active. AID 1025. P33261. activation factor at 5 µM. recombinant CYP2C19, luciferin-H EGE luminescence; active compounds read high; 0 = fully inhibited enzyme, 1 = untreated enzyme;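 active means activation factor of at least 2 at 5 µM in the primary screen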;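 further: 0 = wells with 2.5 mM tranylcypromine and 1 = vehicle-only wells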
Target sequence (P33261 whole entry, looked up): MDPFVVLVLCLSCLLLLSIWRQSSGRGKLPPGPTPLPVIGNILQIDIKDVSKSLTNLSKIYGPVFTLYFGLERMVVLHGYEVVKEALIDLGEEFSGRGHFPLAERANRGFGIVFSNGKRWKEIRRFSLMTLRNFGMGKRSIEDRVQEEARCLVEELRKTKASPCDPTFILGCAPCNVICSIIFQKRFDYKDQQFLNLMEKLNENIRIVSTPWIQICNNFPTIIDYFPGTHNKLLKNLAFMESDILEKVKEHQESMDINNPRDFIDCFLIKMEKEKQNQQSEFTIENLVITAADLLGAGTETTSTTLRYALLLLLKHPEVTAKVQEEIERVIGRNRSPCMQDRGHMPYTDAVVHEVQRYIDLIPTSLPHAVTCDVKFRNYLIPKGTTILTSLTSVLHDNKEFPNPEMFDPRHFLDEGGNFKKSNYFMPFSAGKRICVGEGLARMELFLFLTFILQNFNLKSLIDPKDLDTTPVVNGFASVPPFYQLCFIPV
CYP2C19 inhib = blocks human cytochrome P450 2C19 | P33261 | CYP2C19 Supersomes, luciferin-H EGE luminescence, 30 min | inhibition, % at 5 µM | hit rate 21% among 96,000 | AID 778;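 active means CYP2C19 inhibition above a set limit at 5 µM in the primary screen, cut at about 50% in these data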;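 further: plate controls were negative control wells for no effect and 2.5 mM tranylcypromine positive control for full effect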
PLAP act = activators of human placental alkaline phosphatase; P05187; purified PLAP enzyme, luminescent substrate read-out; active compounds read high; activation fold at 20 µM; hit rate 1.2% among 96,000; AID 696; in the data active means activation fold above about 2
CYP2C9 inh = inhibitors of human CYP2C9; P11712; CYP2C9 Supersomes, luciferin-H conversion, luminescence; inhibition, % at 5 µM; hit rate 20% among 96,000; AID 777;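 active means blocking of liver enzyme CYP2C9 beyond about 50% at 5 µM, limit read from the data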
Numbers without * were called inactive; . = not tested or not shown. Rows were chosen to be rich in hits. Some 31% of all compounds tested hit in one or more screens of this group.

SMILES | CYP2C9 activ | CYP2C19 act | CYP2C19 inhib | PLAP act | CYP2C9 inh
Cc1ccc(S(=O)(=O)NCC(=O)OC2CCOC2=O)cc1 (configuration not stated) | 1.1 | 1 | -2.3 | 1.1 | -10.8
Cc1c(C(=O)Nc2ccc3c(c2)OCO3)sc2nc(-c3ccccc3)cn12 | 0.6 | 1 | 0.9 | 0.8 | 40.9
Cc1cc2ccccc2c(=O)n1CC(=O)NC1CCCCCC1 | 1 | 0.4 | 64.5* | 0.8 | 0.2
O=C(Nc1cccc(C(=O)N2CCOCC2)c1)c1cncc(Br)c1 | 1.2 | 1.1 | -11.9 | 1 | -17.0
COc1ccc2c(Cl)c(C(=O)NCCCn3ccnc3)sc2c1 | 0.1 | 0 | 97.5* | 0.9 | 90.8*
COc1cccc(CN(CC2CCCO2)S(=O)(=O)c2ccc(S(=O)(=O)N(C)C)cc2)c1 (configuration not stated) | 0.5 | 0.7 | 25.8 | 1 | 45.8
Cc1csc(NC(=O)c2cccs2)n1 | 0.5 | 0.1 | 94.5* | 1.1 | 53.6*
Cc1n[nH]c(C)c1S(=O)(=O)N1CCC(C(=O)N2CCn3c2nc2ccccc23)CC1 | 0.6 | 0.3 | 66.0* | . | 42.5
CCOc1cc(C(=O)OCC(=O)Nc2cc(C)on2)cc(OCC)c1OCC | 1 | 1 | 2.7 | 1 | 0.8
COc1ccccc1-c1cc(C(=O)N/N=C/c2cccs2)c2ccccc2n1 | 0 | 0.2 | 80.0* | 1.7 | 96.4*
COc1ccc(OC)c(N=CC2=C(O)CC(C)(C)CC2=O)c1 | 1.2 | 1 | 3.1 | 1.5 | -18.1
Cc1cccc(NC(=O)c2ccccc2OCC(=O)c2ccccc2)c1 | 0.3 | 0.4 | 57.7* | 1.4 | 72.6*
CC(C)c1ccc(OCc2nc(-c3ccccn3)no2)c(Br)c1 | 0.6 | 0.7 | 33.6 | 0.9 | 37.1
COCCN(Cc1cc2cc(C)ccc2nc1Cl)C(=O)Nc1ccccc1C | 0.9 | 1 | -2.2 | 0.9 | 12.1
C=C(c1ccc(OCCO)cc1)c1ccc(OCCO)cc1 | 0.7 | 0.7 | 27.5 | 1 | 32.9
COc1ccc(S(=O)(=O)Nc2c3ccccc3nc(=O)n2-c2ccccc2)cc1 | 0.8 | 0.9 | 14.6 | 1.1 | 15.5
COc1nc2c(C)cccc2cc1-c1noc(-c2ccncc2)n1 | 0.5 | 0.4 | 63.3* | 1.1 | 49.5
Cn1c(=O)c2cc(S(=O)(=O)NC(C(=O)Nc3cccnc3)c3ccccc3)ccc2n(C)c1=O (configuration not stated) | 0.5 | 0.6 | 35.1 | 2.6* | 47.1
O=C(Nc1ccc2c(c1)OCCO2)C1CCN(C(=O)c2ccccc2)CC1 | . | 0.9 | 9.0 | 1.3 | .
Cc1nn(-c2cccc(C(F)(F)F)c2)c(Cl)c1/C=N/n1cnnc1 | 0 | 0.1 | 89.5* | 0.8 | 95.3*
COc1ccc(-c2cc(C3CC3)nc3sc(C#N)c(N)c23)cc1 | 0.4 | 0.4 | 57.2* | 1.5 | 58.8*
O=C(NCc1cccnc1)C1CCCN(Cc2cnn(-c3ccccc3)c2-n2cccc2)C1 (configuration not stated) | 0.6 | 0.8 | 22.4 | 1.4 | 44.7
CC1CCCCC1NS(=O)(=O)c1ccc(-n2cnnn2)cc1 (configuration not stated) | 1 | 0.1 | 88.2* | 1 | 0.5
CCOC(=O)C(C)Sc1nc(-c2cccs2)ccc1C#N (configuration not stated) | 0 | 0.1 | 91.1* | 1 | 95.6*
S=C(c1ccc(-c2ccc(Cl)c(Cl)c2)o1)N1CCOCC1 | 0.1 | 0.1 | 87.5* | 1.3 | 88.8*
SMILES | CYP2C9 activ | CYP2C19 act | CYP2C19 inhib | PLAP act | CYP2C9 inh
CCOC(=O)c1ccccc1NC(=O)Cn1cnc2c1c(=O)n(C)c(=O)n2C | 0.7 | 0.8 | 18.7 | 0.8 | 28.1
COc1ccc2c(Cl)c(-c3nnc(SCC(N)=O)n3C)sc2c1 | 1 | 1.1 | -15.0 | 1.1 | 2.5
CCOC(=O)C1CCN(c2c(NCc3ccc(C(=O)NC(C)CC)cc3)c(=O)c2=O)CC1 (configuration not stated) | 0.4 | 0.9 | 11.6 | 1.2 | 58.6*
CC(C)(CNC(=O)c1cc2ccccc2o1)N1CCOCC1 | 0.9 | 0.9 | 9.5 | 1 | 14.2
CCCn1nc(-c2nnc(-c3ccc(C)c(C)c3)o2)c2ccccc2c1=O | 0.8 | 1 | -3.3 | 0.6 | 19.4
COC(=O)Nc1c(C)nn(Cc2ccccc2C)c1C | 1 | 0.4 | 58.1* | 1 | -3.2
CC1=C(C(=O)Nc2cccnc2)C(c2ccc3c(c2)OCO3)C2=C(CCCC2=O)N1 (configuration not stated) | 0.6 | 0.8 | 20.1 | 1 | 39.9
Fc1ccc2[nH]c3c(N4CCN(c5ccccc5)CC4)ncnc3c2c1 | 0.9 | 1 | -1.0 | 0.8 | 5.3
